A number with no mark means an inactive call. Active and inactive are the calls of the source.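 How the source made its calls: active means inhibition at or above 50% relative to wild type and mutant plate controls; inactive means inhibition below 50%.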

This experiment is described as follows: inhibitors of Chlamydomonas gravitaxis, primary screen, whole organism, Chlamydomonas reinhardtii, WT vs cilia-less mutant, absorbance, 96-well (AID 463189).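 Further: 0% = wild type cc124 cells in DMSO and 100% = ciliumless bld1 mutant cells.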 Particulars: OD600 absorbance, 2 days, at 10 µM, hits give high values.
In the case of `CC#C[C@]1(O)CC[C@H]2[C@@H]3CCC4=CC(=O)CCC4=C3[C@@H](c3ccc(N(C)C)cc3)C[C@@]21C`, the inhibition was 1.39%. For `OC[C@H]1O[C@@H](n2cnc3c(N[C@H]4CC5CCC4C5)ncnc32)[C@H](O)[C@@H]1O` (stereo not given in full), the inhibition was 2.84%. In the case of `CC1=C(CC(=O)O)c2cc(F)ccc2/C1=C\c1ccc(S(C)(=O)=O)cc1` it was 2.22%. In the case of `CN(Cc1cnc2nc(N)nc(N)c2n1)c1ccc(C(=O)N[C@H](CCC(=O)O)C(=O)O)cc1`, the inhibition was -2.58%.

Take `NC[C@H](O)c1ccc(O)c(O)c1`: the inhibition was 6.74%. Then `COc1cc2c(CCNC(C)=O)c[nH]c2cc1O`, with -0.037%; and `NC(=O)c1ncn([C@@H]2O[C@H](CO)[C@@H](O)[C@H]2O)n1`, with 8.25%. In the case of `C/C(=C\c1ccc(C(=O)O)cc1)c1ccc2c(c1)C(C)(C)CCC2(C)C`, the inhibition is 9.5%. For the compound `Nc1ccc(N2C(=O)c3ccccc3C2=O)c(Cl)c1`, the inhibition was -0.463%.

Turning to `CCc1cccc(N(C)C(N)=Nc2cccc3ccccc23)c1`, the inhibition is -1.11%. For the compound `CCCc1c(-c2ccc(O)cc2)nn(-c2ccc(O)cc2)c1-c1ccc(O)cc1`, the inhibition is 6.07%. As to `NC(=S)c1ccc[n+]([C@@H]2O[C@@H](COP(=O)([O-])OP(=O)(O)OC[C@H]3O[C@@H](n4cnc5c(N)ncnc54)C(OP(=O)(O)O)[C@H]3O)C(O)C2O)c1` (stereo not given in full), the inhibition is 6.21%. `O=C1N=C(O)CN1/N=C/c1ccc(-c2ccc([N+](=O)[O-])cc2)o1`: the inhibition was 4.87%.

In the case of `CC(=O)c1ccc(S(=O)(=O)NC(=O)NC2CCCCC2)cc1`, the inhibition is -5.49%.

For `OC1(c2ccc(Cl)cc2)CCN(Cc2c[nH]c3ccccc23)CC1`, the inhibition is 21.4%. As to `OC(CN1CCC(Cc2ccc(F)cc2)CC1)c1ccc(Cl)cc1` (stereo not given), the inhibition was -0.098%. As for `CN(C)C/C=C(/c1ccc(Br)cc1)c1cccnc1`, the inhibition is 108% (active). In the case of `N=C(N)c1ccc(OCCCCCOc2ccc(C(=N)N)cc2)cc1` (tested in a mixture with another compound) it was 143% (active).

As for `NS(=O)(=O)c1cccc2c1c([N+](=O)[O-])cc1nc(O)c(O)nc12`, the inhibition was 0.793%.

Consider `O=C(NCCNCC(O)COc1ccc(O)cc1)N1CCOCC1` (stereo not given), for which the inhibition was 10.1%. On to `CC(C)C(=O)c1c(C(C)C)nn2ccccc12`, for which the inhibition is 52.8% (active).

`C=CCN1CCc2cc(O)c(O)cc2C(c2ccccc2)C1` (stereo not given): the inhibition was 8.31%.

On to `CCCCN1CCC(COC(=O)c2cc(Cl)c(N)c3c2OCCO3)CC1`, for which the inhibition is -6.29%. Turning to `O=c1c(O)c(-c2cc(O)c(O)c(O)c2)oc2cc(O)cc(O)c12`, the inhibition was 9.46%. Turning to `CNc1ncnc2c1ncn2[C@H]1C[C@H](OP(=O)(O)O)[C@@H](COP(=O)(O)O)O1`, the inhibition was 1.24%. On to `Oc1ccccc1O`, for which the inhibition is -5%. For `CNC(=O)c1cc2c(cn1)[nH]c1ccccc12`, the inhibition is 4.1%. As for `CCCc1c(OCCCOc2ccc(OCC(=O)O)cc2)ccc(C(C)=O)c1O`, the inhibition was 0.316%. As for `CC(N)(C(=O)O)c1ccc(C(=O)O)cc1` (stereo not given), the inhibition was 5.26%. On to `C=C[C@H]1CN2CCC1C[C@@H]2[C@@H](O)c1ccnc2ccc(OC)cc12` (stereo not given in full), for which the inhibition was 5.44%. As for `COc1ccccc1OCC(O)CN1CCN(CC(=O)Nc2c(C)cccc2C)CC1` (stereo not given), the inhibition is 8.13%. Turning to `CC1=C(C(=O)O)N2C(=O)[C@@H](NC(=O)C(N)c3ccccc3)[C@H]2SC1` (stereo not given in full), the inhibition was -0.964%. For `NC(N)=NC(N)=Nc1cccc(Cl)c1`, the inhibition was 4.09%. In the case of `O=c1c(-c2ccc(O)cc2)coc2cc(O)cc(O)c12`, the inhibition was -5.08%. With `COc1ccc2[nH]c(I)c(CCNC(C)=O)c2c1`, the inhibition was -0.69%.

`O=c1oc(Cl)c(Cl)c2ccccc12`: the inhibition was 3.88%. Turning to `COc1ccccc1NC(=O)Nc1nc(-c2cccnc2)nc2ccccc12`, the inhibition is -0.831%. For the compound `CCn1cc(C(=O)O)c(=O)c2ccc(Cc3ccccc3)nc21`, the inhibition is 6.19%. Regarding `CCCCCCCCCCCCCCSCC(=O)O`, the inhibition is 7.96%. Consider `CC(N)=NCCCC[C@@H](N)C(=O)O`, for which the inhibition was 7.31%.
